Assay results taken from article PMC5540273 (PLoS ONE, 2017).

Columns and labels:
Details in all cases: concentration: 1 μM,replicates: in singlicate; n = 1
NIM1 = tested on: T1, NIM1
T1 construct: gene MGC42105

NLK = tested on: NLK
OSR1 = tested on: T2, OSR1
T2 construct: gene OXSR1

PAK1 = tested on: PAK1
PAK2 = tested on: PAK2
PAK3 = tested on: PAK3
PAK4 = tested on: PAK4
PAK6 = tested on: PAK6
PAK7 = tested on: PAK7
PCTK1 = tested on: T3, PCTK1
T3 construct: gene CDK16

PCTK2 = tested on: T4, PCTK2
T4 construct: gene CDK17

PCTK3 = tested on: T5, PCTK3
T5 construct: gene CDK18

PDGFRA = tested on: PDGFRA
PDGFRB = tested on: PDGFRB
PDPK1 = tested on: PDPK1
PFTAIRE2 = tested on: PFTAIRE2
PFTK1 = tested on: T6, PFTK1
T6 construct: gene CDK14

PHKG1 = tested on: PHKG1
PHKG2 = tested on: PHKG2
PIK3C2B = tested on: PIK3C2B
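Note: KINOMEscan kinase panel screen.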

| SMILES | %Inh (NIM1) [%] | %Inh (NLK) [%] | %Inh (OSR1) [%] | %Inh (PAK1) [%] | %Inh (PAK2) [%] | %Inh (PAK3) [%] | %Inh (PAK4) [%] | %Inh (PAK6) [%] | %Inh (PAK7) [%] | %Inh (PCTK1) [%] | %Inh (PCTK2) [%] | %Inh (PCTK3) [%] | %Inh (PDGFRA) [%] | %Inh (PDGFRB) [%] | %Inh (PDPK1) [%] | %Inh (PFTAIRE2) [%] | %Inh (PFTK1) [%] | %Inh (PHKG1) [%] | %Inh (PHKG2) [%] | %Inh (PIK3C2B) [%] |
| --- | --- | --- | --- | --- | --- | --- | --- | --- | --- | --- | --- | --- | --- | --- | --- | --- | --- | --- | --- | --- |
| Cn1ccc2ncnc(Oc3ccc(NC(=O)Nc4cccc(C(F)(F)F)c4)c(Cl)c3)c21 | 0 | 25 | 0 | 10 | 17 | 21 | 15 | 1 | 1 | 0 | 0 | 8 | 98.6 | 100 | 0 | 3 | 10 | 0 | 3 | 0 |
| Cc1cccc2c(-c3ccncc3)c(-c3ccc(F)cc3)nn12.Cl [GW461487] | 10 | 65 | 0 | 24 | 8 | 100 | 0 | 0 | 0 | 0 | 0 | 0 | 0 | 14 | 0 | 9 | 11 | 0 | 0 | 0 |
| Cn1ccc2ncnc(Oc3ccc(NC(=O)Nc4cncc(C(F)(F)F)c4)c(Cl)c3)c21 | 0 | 9 | 0 | 25 | 0 | 0 | 1 | 0 | 0 | 0 | 0 | 0 | 98.2 | 100 | 26 | 0 | 0 | 0 | 9 | 0 |
| COc1cccc(OC)c1C(=O)Nc1cccc(-c2nn3ccccc3c2-c2ccnc(Nc3cccc(F)c3)n2)c1 [GSK361065] | 0 | 90 | 0 | 6 | 10 | 0 | 10 | 24 | 0 | 0 | 0 | 3 | 0 | 90.2 | 4 | 2 | 3 | 1 | 2 | 0 |
| O=C(Nc1n[nH]c2cc(-c3ccco3)ccc12)C1CC1 [SB-737447] | 0 | 4 | 12 | 0 | 48 | 0 | 1 | 0 | 8 | 36 | 31 | 28 | 30 | 59 | 0 | 0 | 1 | 0 | 3 | 6 |
| O=C(Nc1cccc(C(F)(F)F)c1)c1cccc(Oc2ccc3nccn3n2)c1 | 44 | 0 | 0 | 0 | 0 | 20 | 8 | 1 | 0 | 21 | 0 | 0 | 98.5 | 99.9 | 13 | 0 | 0 | 33 | 0 | 99.3 |
| CCNCC(Cc1ccccc1)NC(=O)c1cc(Br)c(-c2ccnc3[nH]ccc23)s1.Cl.Cl (centres unmarked) [GSK1383280] | 20 | 0 | 8 | 26 | 40 | 62 | 44 | 60 | 78 | 0 | 15 | 0 | 51 | 75 | 0 | 0 | 21 | 27 | 20 | 0 |
| Cn1ccc2ncnc(Oc3ccc(NC(=O)Nc4cc(C(C)(C)C)on4)c(Cl)c3)c21 | 0 | 67 | 20 | 20 | 23 | 46 | 8 | 1 | 0 | 27 | 8 | 7 | 98.9 | 100 | 0 | 9 | 0 | 3 | 9 | 7 |
| CSc1nccc(-c2c(-c3ccc(F)cc3)ncn2CCCN2CCOCC2)n1.Cl [SB-217146] | 0 | 0 | 0 | 3 | 43 | 0 | 10 | 0 | 0 | 0 | 0 | 0 | 0 | 12 | 10 | 0 | 0 | 11 | 0 | 0 |
| Cc1nnc(-c2ccc3occ(-c4ccc(S(C)=O)cc4)c3n2)o1 (centres unmarked) | 0 | 55 | 0 | 4 | 0 | 0 | 0 | 3 | 0 | 0 | 2 | 0 | 0 | 0 | 2 | 0 | 0 | 0 | 16 | 0 |
| Cn1ccc2ncnc(Oc3ccc(NC(=O)Nc4cccc(C(F)(F)F)c4)c(F)c3)c21 | 0 | 18 | 0 | 14 | 12 | 0 | 6 | 0 | 0 | 0 | 17 | 1 | 99.1 | 100 | 17 | 0 | 0 | 18 | 0 | 0 |
| C[C@@H]1CCN(C(=O)N2CCCC2)C[C@@H]1N(C)c1ncnc2[nH]ccc12 | 18 | 0 | 11 | 0 | 0 | 25 | 0 | 0 | 3 | 5 | 0 | 0 | 21 | 19 | 0 | 0 | 0 | 0 | 5 | 0 |
| Cc1ccc2c(-c3ccnc(Nc4ccc(C(F)(F)F)cc4)n3)cnn2n1 [GW819776] | 3 | 24 | 0 | 1 | 50 | 18 | 0 | 0 | 0 | 6 | 12 | 0 | 0 | 45 | 0 | 12 | 0 | 18 | 0 | 0 |
| CCn1c(-c2nonc2N)nc2cncc(Br)c21 [SB-738004] | 37 | 22 | 0 | 0 | 16 | 1 | 7 | 15 | 32 | 0 | 14 | 6 | 50 | 18 | 6 | 10 | 25 | 0 | 0 | 0 |
| CC(=O)c1c(-c2ccncc2)[nH]c(-c2ccncc2)c1C [GW493036] | 8 | 18 | 3 | 15 | 19 | 20 | 0 | 2 | 0 | 4 | 0 | 54 | 0 | 7 | 0 | 0 | 26 | 0 | 0 | 0 |
| Cc1ccc(CC(=O)N2CCc3cc(-c4cn(C)c5ncnc(N)c45)ccc32)cc1 [GSK2634758] | 13 | 1 | 0 | 0 | 0 | 49 | 0 | 100 | 0 | 0 | 0 | 0 | 39 | 96.4 | 57 | 9 | 17 | 0 | 0 | 40 |
| COc1ccc(Nc2nccc(N3CCC(NC(=O)c4cccc(C#N)c4)C3)n2)cc1 (centres unmarked) [GSK1379730] | 0 | 0 | 0 | 0 | 0 | 24 | 0 | 0 | 0 | 3 | 0 | 3 | 0 | 4 | 26 | 0 | 0 | 0 | 0 | 0 |
| CS(=O)c1ccc(-c2coc3ccc(-c4n[nH]c(=O)o4)cc23)cc1 (centres unmarked) | 7 | 11 | 83 | 0 | 36 | 18 | 4 | 5 | 19 | 14 | 2 | 0 | 10 | 0 | 0 | 0 | 4 | 0 | 6 | 8 |
| Cc1ccn2nc(-c3ccc(F)cc3)c(-c3ccncc3)c2c1.Cl [GW457859] | 20 | 79 | 0 | 0 | 0 | 0 | 0 | 0 | 21 | 0 | 18 | 7 | 0 | 33 | 0 | 7 | 24 | 0 | 11 | 0 |
